Experimental data as given in PubChem BioAssay AID2685 (National Center for Advancing Translational Sciences (NCATS), 2010).
About 2,100 (0.66%) of roughly 320,000 compounds were called active. Another 53% or so got no clear call; they are omitted. Calls come from the whole dose curve; as a rule, active = well fitted inhibition curve with a large enough effect in the signal ratio, with a control signal flat (not every such curve was filed as active); inconclusive = small, poorly fitted or top-dose-only effect, or effect the other way, or a change in a side signal; inactive = flat fitted curve, though single readings scatter; the % refers to the signal ratio. The full list was thinned out, with actives kept by preference.
Potency is the fitted concentration of half-maximal effect.

Test: qHTS Assay for Lipid Storage Modulators in Drosophila S3 Cells;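 for cell number change: cells counted by Cell Tracker Red CMTPX staining in the red channel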; for lipid storage change, negative = inhibition: % is set by controls: 0 for no effect and ±100 for the full control effect
Conditions: BODIPY lipid droplet fluorescence, 18-24 h, cells fed with added oleic acid; cell number change: measured here: cell count max response; series mostly up to 46.1 µM
How it was run: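 Laser-scanning cytometry quantifies lipid droplet accumulation (500–530 nm total intensity; droplet/cell object ratio) in oleic acid-fed (400 uM added) Drosophila S3 cells treated with a concentration series. 20 uM Triacsin C defined 100% inhibition.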
For `O=C(N/N=C/c1ccc([N+](=O)[O-])s1)c1ccccc1`, the Potency was “inactive”.
For `CCOC(=O)c1c(NC(=O)C2CC2)sc2c1CC(C)(C)OC2`, the Potency was “inactive” and the cell number change was 0.857%.
For `CCCCCn1c(=O)[nH]c2cc(C(=O)N3CCN(C(=O)OCC)CC3)ccc2c1=O`, the Potency was 3.66 µM (active).
In the case of `COc1ccc(C(C(=O)NC2CCCC2)N(C(=O)c2snc(C(N)=O)c2N)c2cc(C)ccc2OC)cc1OC` (centres undefined), the Potency is reported as “inactive” and the cell number change is reported as -1.28%.
In the case of `COc1ccc(S(=O)(=O)N(C)c2ccc(C(=O)N3CCCCC3)cc2)cc1OC`, the Potency is reported as “inactive” and the cell number change is reported as 2.05%.
For `COc1cccc(NC(=O)C2C3C=CC4(O3)C2C(=O)N(CCCN2CCCCC2)C4C(=O)NC2CCCCC2)c1` (centres undefined), the Potency was “inactive” and the cell number change was 1.59%.
For `Cc1ccnc(NC(=O)CCC(=O)N(CC(=O)NCc2ccccc2)Cc2ccccc2)c1`, the Potency was “inactive” and the cell number change was 14.2%.
With `CCN(CC)CCN(Cc1cc2cc3c(cc2[nH]c1=O)OCCO3)C(=O)NC1CCCCC1` the Potency was 16.4 µM (active) and the cell number change was 4.42%.
With `COc1ccc(Cl)cc1NC(=O)Nc1ccccc1C(N)=O` the Potency was “inactive” and the cell number change was 14.7%.
For `COc1ccc(OCCCC(=O)Nc2cccc([N+](=O)[O-])c2)cc1`, the Potency was “inactive” and the cell number change was 10.1%.
In the case of `CCOC(=O)c1[nH]c(C)c(C(=O)NC2CCCCC2)c1C`, the Potency is reported as “inactive” and the cell number change is reported as -4.45%.
With `COc1ccc(NC(=O)CN2C(=O)NC3(CCCC3)C2=O)c(OC)c1` the Potency was “inactive” and the cell number change was -7.62%.
With `O=C(Nc1cccc(-c2csc(Nc3cccc(C(F)(F)F)c3)n2)c1)c1cc([N+](=O)[O-])cc(C(F)(F)F)c1` the Potency was “inactive” and the cell number change was -14.2%.
In the case of `CC12CN3CCN(CC(C3)C1(O)CN1CCCCC1)C2` (centres undefined), the Potency is reported as “inactive” and the cell number change is reported as -4.02%.
With `COc1ccc(NC(C)=O)cc1NC(=O)c1ccc(Cl)cc1` the Potency was “inactive” and the cell number change was 11.7%.
For `Cc1ccc(C(=O)c2oc3nc(C)cc(C)c3c2N)cc1`, the Potency was “inactive” and the cell number change was -19%.
For `CC1(C)CC(=O)N(c2ccccc2)C1(C)O` (centres undefined), the Potency was 0.164 µM (active) and the cell number change was 6.8%.
In the case of `S=C1NCCOCCOCCOCCNC(=S)N2CCOCCOCCN1CCOCCOCC2`, the Potency is reported as “inactive” and the cell number change is reported as -2.24%.
For `Cc1ccccc1NC(=O)/C=C/c1cccs1`, the Potency was “inactive” and the cell number change was -15.7%.
With `COCC(C)N1CCC(n2nccc2NC(=O)c2ccc3c(c2)OCO3)CC1` (centres undefined) the Potency was “inactive” and the cell number change was 11.7%.
For `CCCCN1C(=O)/C(=C/C=C2/CC(C)(C)CN2C)SC1=S`, the Potency was 9.2 µM (active) and the cell number change was 0.528%.
With `COC(=O)c1ccc(-n2c(C)nc(=O)c(-c3ccccc3)c2C)cc1` the Potency was “inactive” and the cell number change was 0.97%.
In the case of `CN1/C(=C/c2cccc[n+]2CCO)Sc2ccccc21`, the Potency is reported as “inactive” and the cell number change is reported as 0.676%.
For `Cc1cc(C)c(OCC(=O)Nc2ccc(S(=O)(=O)N3CCCC3)cc2)c(C)c1`, the Potency was “inactive”.
For `C=C1CCC[C@]2(C)C[C@H]3OC(=O)C(CNC(C)CC)[C@H]3CC12` (some centres undefined), the Potency was “inactive” and the cell number change was -16.4%.
With `O=C(CNC(=O)c1ccco1)N=Nc1c(O)[nH]c2ccc(Br)cc12` the Potency was “inactive” and the cell number change was -9.17%.
With `COc1ccc(C(c2c(NC(=O)c3ccco3)sc(C)c2C)N2CCOCC2)cc1` (centres undefined) the Potency was “inactive”.
With `CC(C)c1ccc(NC2CCCN(C(=O)c3ccccc3-c3ncc[nH]3)C2)cc1` (centres undefined) the Potency was “inactive” and the cell number change was -18.8%.
For `CCC(C)C(NC(=O)c1ccc(Cl)cc1)C(=O)O` (centres undefined), the Potency was “inactive” and the cell number change was -1.98%.
With `O=C(NC1=NCCS1)c1ccccc1Cl` the Potency was “inactive” and the cell number change was -14.3%.
For `CC(=O)N1c2ccc(S(=O)(=O)N3CCCC3)cc2CC1C(=O)NCc1ccc(N(C)C)cc1` (centres undefined), the Potency was “inactive” and the cell number change was 12.7%.
In the case of `CC(C)NC(=O)c1[nH]nc2c1CCc1ccccc1-2`, the Potency is reported as “inactive” and the cell number change is reported as -0.945%.
With `N#Cc1nc(COc2ccc(Br)cc2)oc1N1CCCCCC1` the cell number change was 7.38% and the lipid storage change, negative = inhibition was 17.2% [at 9.22 µM] (inactive).
With `COc1ccc(/C=N/NC(=O)c2cccc(NC(=O)c3ccccc3Cl)c2)cc1` the Potency was “inactive” and the cell number change was -0.417%.
With `CCOc1ncccc1C(=O)Nc1cccc(S(=O)(=O)N2CCCCC2)c1` the Potency was “inactive” and the cell number change was -15%.
In the case of `COc1ccc(C2C(C(=O)c3ccc(C)o3)=C(O)C(=O)N2Cc2cccnc2)cc1OC` (centres undefined), the Potency is reported as 0.13 µM (active) and the cell number change is reported as 1.8%.
In the case of `CC(C)N(Cc1ccccc1)C(=O)COc1ccccc1`, the Potency is reported as “inactive” and the cell number change is reported as 2.07%.
In the case of `Cn1cc(CN2CCCC(CNC(=O)c3ccc4c(c3)OCO4)C2)c2ccccc21` (centres undefined), the Potency is reported as “inactive” and the cell number change is reported as -1.43%.
In the case of `COc1ccc(/C=N/NC(=O)c2ccncc2)cc1CSc1nc2ccccc2s1`, the Potency is reported as “inactive” and the cell number change is reported as 1.7%.
With `CCn1c(CSc2nc3ccccc3s2)nnc1SCC(=O)NCC(=O)OC` the Potency was 25.9 µM (active) and the cell number change was -13.2%.
With `O=C(Nc1cccc(-n2cnnn2)c1)c1cccc(Cl)c1` the Potency was 14.6 µM (active) and the cell number change was -16%.
In the case of `O=C(CCOc1ccccc1)Nc1ccnn1C1CCN(C(=O)CCC(F)(F)F)CC1`, the Potency is reported as “inactive”.
For `Cc1ccc(Cn2c(=N)c(C(=O)NCCN3CCOCC3)cc3c(=O)n4ccccc4nc32)cc1`, the Potency was “inactive” and the cell number change was 21.5%.
In the case of `Cc1ccc(NS(=O)(=O)c2cc(C(=O)O)ccc2Cl)c(C)c1`, the Potency is reported as “inactive” and the cell number change is reported as -3.54%.
For `Cc1cc2occ(CC(=O)NCc3cccs3)c2cc1C(C)C`, the Potency was 1.46 µM (active) and the cell number change was -2.8%.
In the case of `CCO[C@@H]1OC(C(=O)N2CCCCCCC2)=C[C@H](C2CCCCC2)[C@H]1CCCO`, the Potency is reported as “inactive” and the cell number change is reported as -14.4%.
For `CC1CN(c2nc3ccccc3nc2SCC(=O)Nc2ccc(F)cc2)CC(C)O1` (centres undefined), the Potency was 20.6 µM (active) and the cell number change was 22.5%.
